Screening results deposited in PubChem BioAssay by National Center for Advancing Translational Sciences (NCATS).
A selection: hits, their analogues and other compounds. The true share with any hit is near 11%.
Pf growth 48h: inhibits P. falciparum growth in the first generation, 48 h; P. falciparum luciferase growth in erythrocytes, 48 h; Potency, µM (highest dose often 28.7 µM), inactives show at the top dose activity change, negative = inhibition, most hits filed as inhibitors; 5.9% of 310,000 active; AID 504832
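Luciferase-expressing P. falciparum in infected erythrocytes (2% hematocrit, 0.1% parasitemia final) in RPMI 1640/0.5% Albumax were exposed to compound for 48 hours at 37 C, 5% CO2; growth read as luminescence.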
AMA1-RON2 inh: inhibitors of Plasmodium falciparum AMA1-RON2 interaction | AlphaScreen AMA1-biotinylated RON2 peptide binding | Potency, µM (highest dose often 58.2 µM), for the others: at the top dose activity change, negative = inhibition, most hits filed as inhibitors | 0.2% of 360,000 active | AID 720542;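 also: 0% = vehicle wells and -100% = peptide control; nearly all actives have a fitted effect of over 45% in size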
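AMA1 (3D7) with his tag at 25 nM final met compounds first, then biotinylated RON2 peptide at 25 nM; detection used donor plus acceptor beads, 10 µg/mL apiece, read by AlphaScreen after 30 min at room temperature.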
Pf growth 96h: inhibits malaria parasite growth, 96 h | 6.9% of 320,000 active | Potency, µM (series often up to 28.7 µM), for inactives: at the top dose activity change, negative = inhibition, hits mostly inhibitors | P. falciparum luciferase reporter growth, 96 h | AID 504834
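Parasite growth measured via integrated firefly luciferase reporter in P. falciparum. Infected erythrocytes at 2% hematocrit, 0.05% parasitemia final were treated 96 hours at 37 C under 5% CO2, and luminescence was read.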
HCV inhibitor: blocks hepatitis C virus; 3.4% of 340,000 active; Potency, µM (highest dose often 41.8 µM), without a hit: top-dose activity change, negative = inhibition, most hits filed as inhibitors; AID 651820; Huh7.5.1 HCVcc-Cre infection, luciferase reporter, 44 h
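1,000 cells/well; 4 h culture; + compound; + HCVcc-Cre (~0.5 moi); 44 h; luciferase substrate, RT 15 min; read 15 sec.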
An asterisk follows results filed as active; u = inconclusive; x = no result shown; [ ] = remark or other dose. Calls follow the shape of the dose curve; as a rule, active = well fitted curve in the direction sought with a large enough effect; inconclusive = small, poorly fitted or top-dose-only effect, or another doubt; inactive = no such curve, though single readings can be large; an effect the other way counts as inactive or inconclusive. Unless noted, % is scaled to controls: 0 for no effect and ±100 for the full control effect; potency is read from the fitted curve at half-maximal effect.

SMILES | Pf growth 48h | AMA1-RON2 inh | Pf growth 96h | HCV inhibitor
O=CNc1cc(-c2cccc(O)c2)cn2c(-c3ccc(F)cc3)cnc12 | x | 20% | x | x
COc1ccc(C(CNC(=O)c2ccc(S(=O)(=O)Nc3ccc(F)cc3)cc2)N(C)C)cc1 (stereo not given) | u | 0% | u | 7%
O=C(CCCn1c(SCC(=O)c2ccc(F)cc2)nc2ccccc2c1=O)NCc1ccccc1 | x | 1% | 10µM* | -5%
CCOc1cc(CNc2cccc3[nH]c(C)nc23)ccc1OC | 12µM* | -7% | 18% | u
O=C(OCC(=O)N1CCCCC1)c1cc2ccccc2cc1O | 52% | 9% | 9.3µM* | -2%
CC(=O)c1csc(CS(=O)(=O)c2ccccn2)n1 | 14% | -1% | 10% | 10%
COC(=O)c1cc(OC)c(OC)cc1NC(=O)c1ccc(C)cc1 | x | 36% | -21% | u
COC(C(=O)Nc1ccnn1C1CCN(Cc2ccc(C)s2)CC1)c1ccccc1 (stereo not given) | 20% | 2% | 64% | 5%
COc1ccc2c(c1)CCc1c(C(=O)N(C)c3ccccc3)noc1-2 | 86% | -5% | u | 5%
Cc1cccc(NC(=O)CSCC(=O)N(C)Cc2c(F)cccc2Cl)c1 | u | 8% | 13µM* | u
CCCCn1c(N)c(N(CCOC)C(=O)c2cccc(S(=O)(=O)N(C)c3ccc(C)cc3)c2)c(=O)[nH]c1=O | 6.6µM* | 2% | 9.3µM* | 6%
Cc1[nH]c2ccc(-c3nnc(SCC(=O)c4ccc(F)cc4)o3)cc2c1C | 5% | -3% | u | -22%
COc1ccccc1CCNC1CCC(C(C)(C)C)CC1 (stereo not given) | 2.3µM* | -8% | 2.6µM* | u
N#Cc1nc(-c2ccc(OCc3ccccc3Cl)cc2)oc1NCCCn1ccnc1 | 1.7µM* | x | 21% | 5%
CC(C)CCN1CCN(CCCn2cccn2)CC1CCO (stereo not given) | 45% | 13% | -2% | 15%
COc1ccc(Cl)cc1C(=O)NNC(=O)c1cccs1 | x | 13% | x | 23%
CC(C)COC(=O)N1CCCC1C(=O)O (stereo not given) | 0% | -2% | u | 3.2µM*
CCCN(C(=O)C(=O)Nc1ccc2nc3n(c(=O)c2c1)CCCCC3)c1ccc(OCC)cc1 | 0.12µM* | -3% | -9% | u
CC(C)(C)c1ccc(S(=O)(=O)N2CCN(C(=O)C3=COCCO3)CC2)cc1 | u | 0% | 13µM* | -4%
COc1cccc(CNC(=O)[C@@H]2CCCN2C(=O)[C@@H]2CCCN2C(=O)c2cccc(OC)c2)c1 | x | 4% | x | x
Fc1ccc2nc(Nc3nc4c(F)cccc4s3)sc2c1 | -18% | 61% | u | -2%
CN(C)c1ccc(C(C[N+](=O)[O-])c2c(N)n(C)c(=O)n(C)c2=O)c(F)c1C#N (stereo not given) | 0% | -18% | -24% | -8%
CC(C)(C)c1ccc(C(=O)c2c[nH]c(C(=O)NCCCN3CCOCC3)c2)cc1 | 13µM* | -6% | 10µM* | u
Cc1cc(S(=O)(=O)NCCN2CCOCC2)ccc1Cl | x | -5% | -3% | 11%
O=C(CCc1nc2ccccc2c(=O)[nH]1)Nc1ccc(F)cc1 | 24% | -3% | 21% | 1%
SMILES | Pf growth 48h | AMA1-RON2 inh | Pf growth 96h | HCV inhibitor
O=c1ccc2cc(S(=O)(=O)N3CCN(c4ccccc4F)CC3)ccc2o1 | -5% | 10% | 4% | -1%
COc1cc(C(C)=NNC(=O)c2ccncc2)ccc1O | x | -6% | x | -1%
O=C1c2ccccc2C(Nc2ccc3c(c2)OCO3)N1Cc1ccc2c(c1)OCO2 (stereo not given) | 9.3µM* | -21% | 3.3µM* | u
COc1cc(OC)c(OC)cc1CCC(C)NCCC(c1ccccc1)c1ccccc1 (stereo not given) | 4.1µM* | u | 2.1µM* | 7.9µM*
O=C1NC(=S)S/C1=C\C=C\c1ccc([N+](=O)[O-])o1 | 0.29µM* | -21% | 0.29µM* | u
COCCN(C(C)=O)c1nnc(-c2ccccn2)s1 | 55% | 28% | x | 22%
O=C(Nc1ccccc1C(=O)NC(Cc1ccccc1)C(=O)NC1CCCCC1)c1ccccc1 (stereo not given) | 10µM* | -9%[2.32 µM] | u | -11%
Cc1ccc(-c2c[n+](CC(=O)Nc3ccc(C)cc3C)c3n2CCC3)cc1 | u | -23% | u | -10%
Cc1cc(C)c(S(=O)(=O)Nc2ccc(Cl)cn2)c(C)c1 | 10µM* | -3% | 20% | 2%
CCn1c(CC(=O)Nc2ccc(C)cc2)nnc1SCC(=O)N1CCOCC1 | 0% | -6% | 0% | 2%
CC(C)n1c(=O)[nH][nH]c1=S | 1% | 28% | 0% | 21%
O=C(O)CSc1nnc2c(n1)[nH]c1ccccc12 | 11% | 10% | 43% | 3%
COc1c(C(O)CC(C)C)ccc2c1C(=O)OCc1cc(C)cc(O)c1O2 (stereo not given) | 38% | -18% | 0% | 2.2µM*
CCCS(=O)(=O)c1c(S(=O)(=O)CCC)c2cnccn2c1C(=O)c1ccc(F)cc1 | 13µM* | 1% | -20% | 2%
O=C(Nc1ccc(Oc2ccc(C(=O)O)c(C(=O)O)c2)cc1)c1cccs1 | 7% | -6% | 2.1µM* | 18%
O=C(Cn1nc(Cl)nc1Cl)c1ccc([N+](=O)[O-])cc1 | 13µM* | -8% | 2.9µM* | 5%
Cc1cc(NC(=O)CSc2nnc(-c3ccncc3)n2C)n(-c2ccccc2)n1 | 2% | 1% | 12% | 9%
COc1cc(OC)c(-c2nc3ccccc3s2)cc1OC | -12% | 0% | u | 11µM*
O=[N+]([O-])c1nn(-c2ccc3c(c2)OCCO3)n(O)c1=NCCCO | 24% | 5% | 42% | 11µM*
Cc1cccc(NC(=O)[C@H](Cc2c[nH]c3ccccc23)NC(=O)[C@@H]2Cc3ccccc3CN2)c1 | 8.3µM* | 43% | 12µM* | 4µM*
Cc1c(Cc2ccccc2)sc(NC(=O)c2ccco2)c1C(N)=O | 8% | 3% | 3% | u
COc1cc(C(=O)N/C(=C\c2cn(C)c3ccccc23)C(=O)NCCCN2CCOCC2)cc(OC)c1OC | -17% | 7% | 10% | u
Cc1cc(C)nc(SCc2ccc(C(=O)NN=C3CCCC3)cc2)n1 | 0% | 25% | u | -28%
COCCN(C(=O)c1ccc(COc2ccccc2)o1)c1c(N)n(CC(C)C)c(=O)[nH]c1=O | -15% | 1%[11.6 µM] | u | 4%
O=c1[nH]c(O)c(/C=C2/C=CC(c3cc(Cl)ccc3Cl)=N2)c(=O)[nH]1 | 65% | 11% | 113% | 32µM*
CNCC[C@H](Oc1cccc2ccccc12)c1cccs1 | 13µM* | -17% | 6.7µM* | u
O=C(c1ccc(Cl)cc1)N1N=CCC1(O)c1ccc(Cl)cc1 (stereo not given) | 13% | 101% | 0% | -12%
C/C(=N\NC(=S)Nc1ccc(C)c(C)c1)c1ccc(N2CCOCC2)cc1 | 12µM* | 0% | 3.7µM* | u
